# From the supplement of paper PMC4022240
# ± gives the standard deviation.
# T1: HaloTag-ATRX ADD domain (163-292)
# T1 chain: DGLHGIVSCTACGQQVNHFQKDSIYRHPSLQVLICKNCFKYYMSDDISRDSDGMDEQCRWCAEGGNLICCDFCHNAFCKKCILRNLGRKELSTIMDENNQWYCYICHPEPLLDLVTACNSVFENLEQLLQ
# What was measured:
# Experiment in all cases: peptide microarray binding signal (635 nm), min-max normalized on array (fraction of array maximum); higher = stronger binding
# Conditions in all cases: peptide region: H3 11-23
# [1] = target: T1, HaloTag-ATRX ADD domain (163-292)
# Outline: (§1)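 For each library, binding signal was taken as the triplicate-spot mean intensity and then min-max scaled. Spots of histone 13-mer peptide–cellulose conjugates on nitrocellulose, printed in triplicate with a Cy3 tracer, were probed for 1 h at 4°C with either biotin-labelled HaloTag reader fusions (10 nM to 1 μM) and streptavidin-Alexa Fluor 647 or rabbit histone antibodies (1:10,000 to 1:2,000) and anti-rabbit Alexa 647. Readout at 635 nm came from an Axon GenePix 4000B.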
# [2] = target: HaloTag-ING2 PHD (mouse Ing2 200-280)
# Outline: as §1
# [3] = target: anti-H3K4me3 antibody ab8580
# Outline: as §1
# [4] = target: anti-H3K9me3 antibody ab8898
# Outline: as §1
# [5] = peptide modifications: H3K14me2 H3K18me2, binder concentration: 1:2,000 dilution
# [6] = peptide modifications: H3K14me2 H3K18me2, binder concentration: 1:10,000 dilution
# [7] = peptide modifications: H3K14me2 H3K18me3, binder concentration: 1:2,000 dilution
# [8] = peptide modifications: H3K14me2 H3K18me3, binder concentration: 1:10,000 dilution
# [9] = peptide modifications: H3K14me2 H3R17cit, binder concentration: 1:2,000 dilution
# [10] = peptide modifications: H3K14me2 H3R17cit, binder concentration: 1:10,000 dilution
# [11] = peptide modifications: H3K14me2 H3R17me1, binder concentration: 1:2,000 dilution
# [12] = peptide modifications: H3K14me2 H3R17me1, binder concentration: 1:10,000 dilution
# [13] = peptide modifications: H3K14me2 H3R17me2a, binder concentration: 1:2,000 dilution
# [14] = peptide modifications: H3K14me2 H3R17me2a, binder concentration: 1:10,000 dilution
# [15] = peptide modifications: H3K14me2 H3R17me2s, binder concentration: 1:2,000 dilution
# [16] = peptide modifications: H3K14me2 H3R17me2s, binder concentration: 1:10,000 dilution
# [17] = peptide modifications: H3K14me3, binder concentration: 1:2,000 dilution
# [18] = peptide modifications: H3K14me3, binder concentration: 1:10,000 dilution
# [19] = peptide modifications: H3K14me3 H3K18ac, binder concentration: 1:2,000 dilution
# [20] = peptide modifications: H3K14me3 H3K18ac, binder concentration: 1:10,000 dilution
# [21] = peptide modifications: H3K14me3 H3K18me1, binder concentration: 1:2,000 dilution
# [22] = peptide modifications: H3K14me3 H3K18me1, binder concentration: 1:10,000 dilution
# [23] = peptide modifications: H3K14me3 H3K18me2, binder concentration: 1:2,000 dilution
# [24] = peptide modifications: H3K14me3 H3K18me2, binder concentration: 1:10,000 dilution
binder,measurement,setting,value
TGGKAPRKQLATK [H3 11-23 T G G Kme2 A P R Kme2 Q L A T K],peptide microarray binding signal,"[1]; peptide modifications: H3K14me2 H3K18me2, binder concentration: 50 nM",0.00868 ± 0.00041
same,peptide microarray binding signal,"[1]; peptide modifications: H3K14me2 H3K18me2, binder concentration: 500 nM",0.0137 ± 0.0018
same,peptide microarray binding signal,"[2]; peptide modifications: H3K14me2 H3K18me2, binder concentration: 10 nM",0.00555 ± 0.00016
same,peptide microarray binding signal,"[2]; peptide modifications: H3K14me2 H3K18me2, binder concentration: 100 nM",0.0111 ± 0.00051
same,peptide microarray binding signal,[3]; [5],0.0136 ± 0.0033
same,peptide microarray binding signal,[3]; [6],0.0097 ± 0.0018
same,peptide microarray binding signal,[4]; [5],0.00616 ± 0.00078
same,peptide microarray binding signal,[4]; [6],0.00536 ± 0.00032
TGGKAPRKQLATK [H3 11-23 T G G Kme2 A P R Kme3 Q L A T K],peptide microarray binding signal,"[1]; peptide modifications: H3K14me2 H3K18me3, binder concentration: 50 nM",0.00646 ± 0.00024
same,peptide microarray binding signal,"[1]; peptide modifications: H3K14me2 H3K18me3, binder concentration: 500 nM",0.009572 ± 8e-05
same,peptide microarray binding signal,"[2]; peptide modifications: H3K14me2 H3K18me3, binder concentration: 10 nM",0.00859 ± 0.00099
same,peptide microarray binding signal,"[2]; peptide modifications: H3K14me2 H3K18me3, binder concentration: 100 nM",0.0188 ± 0.0022
same,peptide microarray binding signal,[3]; [7],0.54 ± 0.11
same,peptide microarray binding signal,[3]; [8],0.4 ± 0.12
same,peptide microarray binding signal,[4]; [7],0.0567 ± 0.005
same,peptide microarray binding signal,[4]; [8],0.0291 ± 0.002
TGGKAPRKQLATK [H3 11-23 T G G Kme2 A P Rcit K Q L A T K],peptide microarray binding signal,"[1]; peptide modifications: H3K14me2 H3R17cit, binder concentration: 50 nM",0.00455 ± 0.00063
same,peptide microarray binding signal,"[1]; peptide modifications: H3K14me2 H3R17cit, binder concentration: 500 nM",0.0129 ± 0.0034
same,peptide microarray binding signal,"[2]; peptide modifications: H3K14me2 H3R17cit, binder concentration: 10 nM",0.0106 ± 0.0018
same,peptide microarray binding signal,"[2]; peptide modifications: H3K14me2 H3R17cit, binder concentration: 100 nM",0.0185 ± 0.002
same,peptide microarray binding signal,[3]; [9],0.00051 ± 4e-05
same,peptide microarray binding signal,[3]; [10],0.0016 ± 4.6e-05
same,peptide microarray binding signal,[4]; [9],0.00488 ± 0.0014
same,peptide microarray binding signal,[4]; [10],0.00398 ± 0.00058
TGGKAPRKQLATK [H3 11-23 T G G Kme2 A P Rme K Q L A T K],peptide microarray binding signal,"[1]; peptide modifications: H3K14me2 H3R17me1, binder concentration: 50 nM",0.00417 ± 0.00015
same,peptide microarray binding signal,"[1]; peptide modifications: H3K14me2 H3R17me1, binder concentration: 500 nM",0.0101 ± 0.00014
same,peptide microarray binding signal,"[2]; peptide modifications: H3K14me2 H3R17me1, binder concentration: 10 nM",0.00483 ± 0.00017
same,peptide microarray binding signal,"[2]; peptide modifications: H3K14me2 H3R17me1, binder concentration: 100 nM",0.00843 ± 0.0018
same,peptide microarray binding signal,[3]; [11],0.00376 ± 0.0005
same,peptide microarray binding signal,[3]; [12],0.00211 ± 8.9e-05
same,peptide microarray binding signal,[4]; [11],0.00378 ± 0.00014
same,peptide microarray binding signal,[4]; [12],0.00288 ± 8.6e-05
TGGKAPRKQLATK [H3 11-23 T G G Kme2 A P Rme2a K Q L A T K],peptide microarray binding signal,"[1]; peptide modifications: H3K14me2 H3R17me2a, binder concentration: 50 nM",0.00561 ± 0.00083
same,peptide microarray binding signal,"[1]; peptide modifications: H3K14me2 H3R17me2a, binder concentration: 500 nM",0.00867 ± 0.00039
same,peptide microarray binding signal,"[2]; peptide modifications: H3K14me2 H3R17me2a, binder concentration: 10 nM",0.00686 ± 0.00028
same,peptide microarray binding signal,"[2]; peptide modifications: H3K14me2 H3R17me2a, binder concentration: 100 nM",0.00893 ± 0.00059
same,peptide microarray binding signal,[3]; [13],0.00351 ± 0.00056
same,peptide microarray binding signal,[3]; [14],0.00434 ± 0.00045
same,peptide microarray binding signal,[4]; [13],0.00379 ± 0.00076
same,peptide microarray binding signal,[4]; [14],0.00306 ± 0.00024
TGGKAPRKQLATK [H3 11-23 T G G Kme2 A P Rme2s K Q L A T K],peptide microarray binding signal,"[1]; peptide modifications: H3K14me2 H3R17me2s, binder concentration: 50 nM",0.00489 ± 0.00015
same,peptide microarray binding signal,"[1]; peptide modifications: H3K14me2 H3R17me2s, binder concentration: 500 nM",0.0177 ± 0.0016
same,peptide microarray binding signal,"[2]; peptide modifications: H3K14me2 H3R17me2s, binder concentration: 10 nM",0.0129 ± 0.0031
same,peptide microarray binding signal,"[2]; peptide modifications: H3K14me2 H3R17me2s, binder concentration: 100 nM",0.00964 ± 0.0051
same,peptide microarray binding signal,[3]; [15],0.00034 ± 1e-05
same,peptide microarray binding signal,[3]; [16],0.0123 ± 0.0055
same,peptide microarray binding signal,[4]; [15],0.00669 ± 0.0021
same,peptide microarray binding signal,[4]; [16],0.00726 ± 0.0002
TGGKAPRKQLATK [H3 11-23 T G G Kme3 A P R K Q L A T K],peptide microarray binding signal,"[1]; peptide modifications: H3K14me3, binder concentration: 50 nM",0.00567 ± 0.0004
same,peptide microarray binding signal,"[1]; peptide modifications: H3K14me3, binder concentration: 500 nM",0.017 ± 0.0053
same,peptide microarray binding signal,"[2]; peptide modifications: H3K14me3, binder concentration: 10 nM",0.0115 ± 0.0029
same,peptide microarray binding signal,"[2]; peptide modifications: H3K14me3, binder concentration: 100 nM",0.0106 ± 0.0035
same,peptide microarray binding signal,[3]; [17],0.0134 ± 0.0088
same,peptide microarray binding signal,[3]; [18],0.0221 ± 0.0092
same,peptide microarray binding signal,[4]; [17],0.062 ± 0.022
same,peptide microarray binding signal,[4]; [18],0.0336 ± 0.0081
TGGKAPRKQLATK [H3 11-23 T G G Kme3 A P R Kac Q L A T K],peptide microarray binding signal,"[1]; peptide modifications: H3K14me3 H3K18ac, binder concentration: 50 nM",0.00646 ± 0.00042
same,peptide microarray binding signal,"[1]; peptide modifications: H3K14me3 H3K18ac, binder concentration: 500 nM",0.0102 ± 0.00058
same,peptide microarray binding signal,"[2]; peptide modifications: H3K14me3 H3K18ac, binder concentration: 10 nM",0.0146 ± 0.00098
same,peptide microarray binding signal,"[2]; peptide modifications: H3K14me3 H3K18ac, binder concentration: 100 nM",0.032 ± 0.004
same,peptide microarray binding signal,[3]; [19],0.06 ± 0.018
same,peptide microarray binding signal,[3]; [20],0.0259 ± 0.0059
same,peptide microarray binding signal,[4]; [19],0.0686 ± 0.018
same,peptide microarray binding signal,[4]; [20],0.0246 ± 0.0023
TGGKAPRKQLATK [H3 11-23 T G G Kme3 A P R Kme Q L A T K],peptide microarray binding signal,"[1]; peptide modifications: H3K14me3 H3K18me1, binder concentration: 50 nM",0.00624 ± 0.00027
same,peptide microarray binding signal,"[1]; peptide modifications: H3K14me3 H3K18me1, binder concentration: 500 nM",0.0127 ± 0.00063
same,peptide microarray binding signal,"[2]; peptide modifications: H3K14me3 H3K18me1, binder concentration: 10 nM",0.0189 ± 0.00082
same,peptide microarray binding signal,"[2]; peptide modifications: H3K14me3 H3K18me1, binder concentration: 100 nM",0.0235 ± 0.0053
same,peptide microarray binding signal,[3]; [21],0.0496 ± 0.0091
same,peptide microarray binding signal,[3]; [22],0.0252 ± 0.0028
same,peptide microarray binding signal,[4]; [21],0.0621 ± 0.0077
same,peptide microarray binding signal,[4]; [22],0.0203 ± 0.0028
TGGKAPRKQLATK [H3 11-23 T G G Kme3 A P R Kme2 Q L A T K],peptide microarray binding signal,"[1]; peptide modifications: H3K14me3 H3K18me2, binder concentration: 50 nM",0.0154 ± 0.00095
same,peptide microarray binding signal,"[1]; peptide modifications: H3K14me3 H3K18me2, binder concentration: 500 nM",0.00933 ± 0.00068
same,peptide microarray binding signal,"[2]; peptide modifications: H3K14me3 H3K18me2, binder concentration: 10 nM",0.0107 ± 0.0026
same,peptide microarray binding signal,"[2]; peptide modifications: H3K14me3 H3K18me2, binder concentration: 100 nM",0.0194 ± 0.008
same,peptide microarray binding signal,[3]; [23],0.0408 ± 0.02
same,peptide microarray binding signal,[3]; [24],0.0276 ± 0.0038
same,peptide microarray binding signal,[4]; [23],0.0775 ± 0.0048
same,peptide microarray binding signal,[4]; [24],0.0328 ± 0.0026
